Measured values reported in PubChem BioAssay AID1159580 (chemical genetic matrix, 2015).
Hit rate of the full screen: of about 5,500 compounds, about 2,000 (36%) were called active. About 18% were inconclusive and are not listed. No stated cut-off is given here; in the data, active means normalized growth mostly below about 0.91 (no sharp cut-off); inconclusive means no clear call, values can overlap the other calls; inactive means mostly above about 0.92. The list shows a part of the results.

Assay: chemical genetic growth profiling, strain panel (AID 1159580);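 further: tested at 20 µM; growth read once vehicle control cultures reached saturation at 30 °C; 1 = growth at the plate median or of vehicle wells; lower values mean less growth of the strain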
Details: growth OD
[1] = S. cerevisiae deletion strains, locus YDL101C, strain DUN1, active compounds read low
[2] = S. cerevisiae deletion strains, locus YHR030C, strain SLT2, active compounds read low

Measured: normalized growth

N#C/C(=N/Nc1ccccc1Cl)S(=O)(=O)c1ccc(Cl)cc1
inactive: S. cerevisiae deletion strains, locus YAR019C, strain CDC15, active compounds read low 0.976 | S. cerevisiae deletion strains, locus YBL105C, strain PKC1, active compounds read low 0.97 | S. cerevisiae deletion strains, locus YBR135W, strain CKS1, active compounds read low 0.964 | S. cerevisiae deletion strains, locus YBR136W, strain MEC1, active compounds read low 0.968 | S. cerevisiae deletion strains, locus YBR160W, strain CDC28, active compounds read low 0.969 | S. cerevisiae deletion strains, locus YDL017W, strain CDC7, active compounds read low 0.976 | S. cerevisiae deletion strains, locus YDL028C, strain MPS1, active compounds read low 0.975 | [1] 0.978 | S. cerevisiae deletion strains, locus YDL108W, strain KIN28, active compounds read low 0.977 | S. cerevisiae deletion strains, locus YDL132W, strain cdc53, active compounds read low 0.971 | S. cerevisiae deletion strains, locus YDL214C, strain PRR2, active compounds read low 0.889 | S. cerevisiae deletion strains, locus YDR052C, strain DBF4, active compounds read low 0.966 | S. cerevisiae deletion strains, locus YDR054C, strain cdc34, active compounds read low 0.966 | S. cerevisiae deletion strains, locus YDR226W, strain ADK1, active compounds read low 0.974 | S. cerevisiae deletion strains, locus YDR477W, strain SNF1, active compounds read low 0.889 | S. cerevisiae deletion strains, locus YER123W, strain YCK3, active compounds read low 0.882 | S. cerevisiae deletion strains, locus YER133W, strain GLC7, active compounds read low 0.909 | S. cerevisiae deletion strains, locus YFL009W, strain cdc4, active compounds read low 0.968 | S. cerevisiae deletion strains, locus YFL029C, strain CAK1, active compounds read low 0.969 | S. cerevisiae deletion strains, locus YFR003C, strain YPI1, active compounds read low 0.973 | S. cerevisiae deletion strains, locus YFR019W, strain FAB1, active compounds read low 0.859 | S. cerevisiae deletion strains, locus YFR028C, strain CDC14, active compounds read low 0.95 | S. cerevisiae deletion strains, locus YGR040W, strain KSS1, active compounds read low 0.889 | S. cerevisiae deletion strains, locus YGR052W, strain FMP48, active compounds read low 0.869 | S. cerevisiae deletion strains, locus YGR092W, strain DBF2, active compounds read low 0.715 | [2] 0.916 | S. cerevisiae deletion strains, locus YHR079C, strain IRE1, active compounds read low 0.955 | S. cerevisiae deletion strains, locus YHR082C, strain KSP1, active compounds read low 0.918 | S. cerevisiae deletion strains, locus YHR205W, strain SCH9, active compounds read low 0.866 | S. cerevisiae deletion strains, locus YIL147C, strain SLN1, active compounds read low 0.968 | S. cerevisiae deletion strains, locus YJL095W, strain BCK1, active compounds read low 0.852 | S. cerevisiae deletion strains, locus YJL128C, strain PBS2, active compounds read low 0.944 | S. cerevisiae deletion strains, locus YJL157C, strain FAR1, active compounds read low 0.909 | S. cerevisiae deletion strains, locus YJR016C, strain ILV3, active compounds read low 0.974 | S. cerevisiae deletion strains, locus YJR066W, strain TOR1 (second series), active compounds read low 0.877 | S. cerevisiae deletion strains, locus YJR066W, strain TOR1, active compounds read low 0.962 | S. cerevisiae deletion strains, locus YKL048C, strain ELM1, active compounds read low 0.886 | S. cerevisiae deletion strains, locus YKL067W, strain YNK1, active compounds read low 0.911 | S. cerevisiae deletion strains, locus YKL101W, strain HSL1, active compounds read low 0.835 | S. cerevisiae deletion strains, locus YKL193C, strain SDS22, active compounds read low 0.976 | S. cerevisiae deletion strains, locus YKL203C, strain TOR2, active compounds read low 0.943 | S. cerevisiae deletion strains, locus YLR113W, strain HOG1, active compounds read low 0.877 | S. cerevisiae deletion strains, locus YLR133W, strain CKI1, active compounds read low 0.847 | S. cerevisiae deletion strains, locus YLR403W, strain SFP1, active compounds read low 0.811 | S. cerevisiae deletion strains, locus YML070W, strain DAK1, active compounds read low 0.883 | S. cerevisiae deletion strains, locus YMR001C, strain CDC5, active compounds read low 0.969 | S. cerevisiae deletion strains, locus YMR205C, strain PFK2 (second series), active compounds read low 0.918 | S. cerevisiae deletion strains, locus YMR277W, strain FCP1, active compounds read low 0.973 | S. cerevisiae deletion strains, locus YNL006W, strain LST8, active compounds read low 0.979 | S. cerevisiae deletion strains, locus YNL020C, strain ARK1, active compounds read low 0.828 | S. cerevisiae deletion strains, locus YNL161W, strain CBK1, active compounds read low 0.971 | S. cerevisiae deletion strains, locus YNL183C, strain NPR1, active compounds read low 0.94 | S. cerevisiae deletion strains, locus YNL207W, strain RIO2, active compounds read low 0.954 | S. cerevisiae deletion strains, locus YNL222W, strain SSU72, active compounds read low 0.977 | S. cerevisiae deletion strains, locus YNL307C, strain MCK1 (second series), active compounds read low 0.787 | S. cerevisiae deletion strains, locus YOL078W, strain AVO1, active compounds read low 0.968 | S. cerevisiae deletion strains, locus YOL136C, strain PFK27, active compounds read low 0.832 | S. cerevisiae deletion strains, locus YOR061W, strain CKA2, active compounds read low 0.851 | S. cerevisiae deletion strains, locus YOR119C, strain RIO1, active compounds read low 0.957 | S. cerevisiae deletion strains, locus YOR231W, strain MKK1, active compounds read low 0.895 | S. cerevisiae deletion strains, locus YOR329C, strain SCD5, active compounds read low 0.979 | S. cerevisiae deletion strains, locus YPL031C, strain PHO85, active compounds read low 0.856 | S. cerevisiae deletion strains, locus YPL153C, strain RAD53, active compounds read low 0.889 | S. cerevisiae deletion strains, locus YPL204W, strain HRR25, active compounds read low 0.814 | S. cerevisiae deletion strains, locus YPL209C, strain IPL1, active compounds read low 0.975 | S. cerevisiae deletion strains, locus YPL256C, strain CLN2, active compounds read low 0.939 | S. cerevisiae deletion strains, locus YPR025C, strain CCL1, active compounds read low 0.978 | S. cerevisiae deletion strains, locus YPR106W, strain ISR1, active compounds read low 0.966 | S. cerevisiae deletion strains, locus YPR111W, strain DBF20, active compounds read low 0.961 | S. cerevisiae deletion strains, strain NNK1, active compounds read low 0.952 | S. cerevisiae deletion strains, strain TSCII, active compounds read low 0.956

CC(=O)/C(=C\Nc1ncccn1)S(=O)(=O)c1ccc(Cl)cc1
inactive: S. cerevisiae deletion strains, locus YAL013W, strain DEP1, active compounds read low 1.01 | S. cerevisiae deletion strains, locus YBR229C, strain ROT2, active compounds read low 1 | S. cerevisiae deletion strains, locus YCL061C, strain MRC1, active compounds read low 1 | [1] 1.01 | S. cerevisiae deletion strains, locus YDR150W, strain NUM1, active compounds read low 0.977 | S. cerevisiae deletion strains, locus YEL061C, strain CIN8, active compounds read low 1 | S. cerevisiae deletion strains, locus YGR078C, strain PAC10, active compounds read low 1 | S. cerevisiae deletion strains, locus YGR229C, strain SMI1, active compounds read low 1 | [2] 0.822 | S. cerevisiae deletion strains, locus YHR087W, strain rtc3, active compounds read low 0.98 | S. cerevisiae deletion strains, locus YJL187C, strain SWE1, active compounds read low 1 | S. cerevisiae deletion strains, locus YJR043C, strain POL32, active compounds read low 1.05 | S. cerevisiae deletion strains, locus YJR075W, strain HOC1, active compounds read low 0.941 | S. cerevisiae deletion strains, locus YLR039C, strain RIC1, active compounds read low 0.927 | S. cerevisiae deletion strains, locus YLR058C, strain SHM2 (second series), active compounds read low 0.993 | S. cerevisiae deletion strains, locus YLR085C, strain ARP6, active compounds read low 0.918 | S. cerevisiae deletion strains, locus YLR262C, strain YPT6, active compounds read low 0.89 | S. cerevisiae deletion strains, locus YML094W, strain GIM5, active compounds read low 0.97 | S. cerevisiae deletion strains, locus YMR219W, strain ESC1, active compounds read low 0.998 | S. cerevisiae deletion strains, locus YMR263W, strain SAP30, active compounds read low 0.987 | S. cerevisiae deletion strains, locus YNL128W, strain TEP1, active compounds read low 1.01 | S. cerevisiae deletion strains, locus YNL153C, strain GIM3, active compounds read low 1.01 | S. cerevisiae deletion strains, locus YNL298W, strain CLA4 (second series), active compounds read low 0.954 | S. cerevisiae deletion strains, locus YNL322C, strain KRE1, active compounds read low 0.946 | S. cerevisiae deletion strains, locus YNR030W, strain Alg12, active compounds read low 0.975 | S. cerevisiae deletion strains, locus YPL055C, strain LGE1, active compounds read low 0.925 | S. cerevisiae deletion strains, locus YPL241C, strain CIN2, active compounds read low 0.98 | S. cerevisiae deletion strains, locus YPR135W, strain CTF4, active compounds read low 0.9 | S. cerevisiae strains, strain wild type, active compounds read low 1
